Peg3 promoter – Peg3 promoter-driven luciferase inhibitors, primary screen, cell-based, HeLa, luciferase luminescence; HeLa PEG-Prom luciferase reporter, overnight; inhibition, % at 20 µM; 1.7% of 360,000 active;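 active = inhibition of at least 50% at 20 µM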
B2AR ag – beta2AR agonists driving receptor internalization, primary screen, cell-based, FAP fluorogen, flow cytometry; response, % (test concentration not listed); 0.43% of 340,000 active; Am2.2-beta2AR cells; Beta-2 adrenergic receptor (Homo sapiens), P07550; AID 504454, 2011;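 active = response above a set limit, near 3 SD of response in nonfluorescent compounds, cut at about 42% in these data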
Target sequence (P07550 whole entry, looked up): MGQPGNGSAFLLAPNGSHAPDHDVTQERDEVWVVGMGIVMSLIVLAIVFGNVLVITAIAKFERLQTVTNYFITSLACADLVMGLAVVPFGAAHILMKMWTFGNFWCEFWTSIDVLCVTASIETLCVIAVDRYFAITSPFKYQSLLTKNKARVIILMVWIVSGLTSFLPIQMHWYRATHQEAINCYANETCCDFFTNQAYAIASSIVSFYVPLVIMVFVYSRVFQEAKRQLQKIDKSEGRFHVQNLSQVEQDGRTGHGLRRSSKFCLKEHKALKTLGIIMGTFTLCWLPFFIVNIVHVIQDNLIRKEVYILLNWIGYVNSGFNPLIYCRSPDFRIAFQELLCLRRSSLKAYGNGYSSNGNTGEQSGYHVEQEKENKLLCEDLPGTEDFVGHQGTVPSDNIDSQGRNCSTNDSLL
KKLEB cytotox – cytotoxicity in KKLEB CF airway cells, primary screen, cytotoxicity control for CF NF-kB inhibitor project, cell-based, uHTS, fluorescence assay plates | KKLEB CF airway cells viability, ATPlite luminescence, overnight; stronger effect = lower value; cells stimulated with P. aeruginosa culture filtrate | activity change (cytotoxicity), % at 5 µM | 0.36% of 360,000 active;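 active = corrected activity change at or below -50% at 5 µM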
CF NFkB block – inhibitors of PAF-induced NF-kB signaling, primary screen, cell-based, GFP fluorescence, uHTS; KKLEB NF-kB-GFP reporter, GFP fluorescence overnight; inhibition, % at 5 µM; 0.86% of 360,000 active;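 active = at least 50% inhibition at 5 µM, scaled per plate between neutral and stimulator controls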;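 note: PAF is a Pseudomonas aeruginosa culture filtrate used as stimulus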
HIF-2a inh – HIF-2a reporter inhibitors, primary screen, luminescence, 786-0 RCC cells. AID 624352, 2012. inhibition, % at 18.8 µM. 786-0 RCC cells HIF-2a reporter, luciferase luminescence, overnight. 0.72% of 360,000 active;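 active = inhibition of the luminescence signal of 40% or more relative to plate controls, in a single-dose primary screen at 18.75 µM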
MITF TRPM1 inh – inhibitors of MITF-dependent TRPM1 promoter reporter, primary screen, cell-based, SK-MEL-5, single point, luciferase; SK-MEL-5 TRPM1 promoter luciferase, 24 h; inhibition, % at 12.5 µM; 0.83% of 330,000 active; AID 488899, 2010;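 active = mean inhibition across replicates of 60% or more, whatever share of single replicates reaches that level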
A number is an active result; . = inactive; / = no result given. A selection: hits, their analogues and other compounds. The true share with any hit is near 2.8%.

SMILES	Peg3 promoter	B2AR ag	KKLEB cytotox	CF NFkB block	HIF-2a inh	MITF TRPM1 inh
C(=NN=C(NN=Cc1cccs1)NN=Cc1cccs1)c1cccs1	77.7	.	.	.	.	.
CN(C(=O)COc1ccccc1)c1ccc([N+](=O)[O-])cc1	.	/	.	.	.	/
Nc1nc2ccc(OC(F)(F)F)cc2s1	.	.	-56	.	.	.
O=C(NNC(=O)c1ccccc1O)c1ccco1	.	.	.	.	.	.
CCC(C)Nc1nc(N)c([N+](=O)[O-])c(Nc2ccccc2OC)n1 (stereo unspecified)	60	.	.	.	.	.
CNc1cncc(-c2ccc(O)cc2C)n1	.	/	.	.	.	/
COc1ccc(-c2oc3c(c2C#CCCCCO)C(OCCO)CC3)cc1 (stereo unspecified)	/	/	/	/	.	/
C[C@@H]1CC[C@]2(C(=O)O[C@@H]3O[C@H](CO)[C@@H](O)[C@H](O)[C@H]3O)CC[C@]3(C)C(=CCC4[C@@]5(C)CC[C@H](O[C@@H]6OC[C@H](O)[C@H](O[C@@H]7O[C@H](CO)[C@@H](O)[C@H](O)[C@H]7O)[C@H]6O)C(C)(C)C5CC[C@]43C)C2[C@]1(C)O (stereo partly specified)	.	.	.	.	.	.
COc1ccc(N(C(=O)c2snc(C(N)=O)c2N)C(C(=O)NCc2ccccc2)c2ccc(O)cc2)cc1 (stereo unspecified)	.	.	.	.	.	.
C=CC[C@H]1C(C(=O)OCC)=CC[C@@H](c2ccccc2)N1S(=O)(=O)c1ccc(C)cc1	.	/	.	.	.	/
CC1(C(=O)NS(=O)(=O)Cc2ccccc2)CCN1C(=O)Cc1cc(F)ccc1F (stereo unspecified)	.	/	.	.	.	/
N#CC(=C1C=C(Br)C(=NO)C=C1Cl)c1cccc2ccccc12	.	/	.	51	.	/
CC1CCC(C(C)C)C(OC(=O)C[n+]2cc(-c3ccc(Cl)cc3)n3c2CCCCC3)C1 (stereo unspecified)	.	.	.	.	.	87
C[C@H](CO)N1C[C@H](C)[C@@H](CN(C)C(=O)c2cnccn2)Oc2cc(C#CCC3CCCC3)ccc2S1(=O)=O	.	/	.	.	.	/
CCc1ccc2nc(N(CCCN(C)C)C(=O)c3ccc(C(=O)c4ccccc4)cc3)sc2c1	101.8	.	.	.	.	.
Cc1cc(NC(=O)c2cc([N+](=O)[O-])ccc2Cl)no1	.	.	.	.	.	.
COc1cc2[nH]c(=O)n(CCCCCC(=O)N3CCN(c4ccccc4)CC3)c(=O)c2cc1OC	58	.	.	.	.	.
CCCCNC(=O)CNC(=S)N(Cc1ccccc1)Cc1cccnc1	.	51.7	.	.	.	.
O=C(/C=C/c1ccccc1)c1ccc2ccccc2c1	78	.	.	.	.	.
CN1/C(=C\C(=O)c2cccs2)C(C)(C)c2ccccc21	.	.	.	.	.	.
CCN1CCN(C(=O)C(=O)c2cn(CC(=O)N(CC)CC)c3ccccc23)CC1	63.1	.	.	.	.	.
O=c1[nH]c(-c2ccccn2)nc2sc(-c3ccccc3)cc12	96	.	.	.	.	.
C[C@H](CO)N1C[C@H](C)[C@H](CN(C)C(=O)Nc2ccccc2F)OCc2cnnn2CCCC1=O	.	/	.	.	.	/
Oc1ccccc1N1CCN(c2ncnc3scc(-c4ccccc4)c23)CC1	59	.	.	.	.	.
Cc1cccc(C)c1NC(=O)C1c2ccccc2OCC(=O)N1Cc1ccco1 (stereo unspecified)	/	/	/	/	.	/
SMILES	Peg3 promoter	B2AR ag	KKLEB cytotox	CF NFkB block	HIF-2a inh	MITF TRPM1 inh
CC(C)CN(C(=O)COC(=O)C12CC3CC(CC(C3)C1)C2)c1c(N)n(Cc2ccccc2)c(=O)[nH]c1=O	.	.	.	.	.	88
Cc1c(C(=O)NCc2ccc3c(c2)OCCO3)sc(=O)n1Cc1ccccc1F	.	/	.	.	.	/
O=C1/C(=C/c2ccccc2)SC(=S)N1CC(=O)N1CCCCC1c1cccnc1 (stereo unspecified)	58.7	.	.	.	72.9	.
CNS(=O)(=O)c1ccc2c(c1)NC(=O)C1CCCN21 (stereo unspecified)	81.5	.	.	.	.	.
COc1cc(N=Nc2cccc(S(N)(=O)=O)c2)c2ccccc2c1N	.	.	.	.	.	74
CC12C=CC(=O)C=C1CCC1C2C(O)CC2(C)C1CCC2(O)C(=O)CO (stereo unspecified)	.	.	.	63.5	.	.
CCN(C[C@H]1N[C@@](CC)(C(=O)OC)[C@H]2C(=O)N(Cc3ccccc3)C(=O)[C@@H]12)C(=O)c1ccc(C(C)(C)C)cc1	62	.	-58	85	.	.
COc1ccc(NC(=O)C(NC(=O)c2ccccc2)C(C)C)cc1 (stereo unspecified)	.	.	.	.	.	.
O=C(NCc1ccccc1)C1=C[C@H](C2CCCCC2)C[C@H](OCc2ccc(CO)cc2)O1	.	.	-52.7	55.6	.	.
COc1cc(C2c3cc4c(cc3OC(NNC(N)=O)C2C)OCO4)cc(OC)c1OC (stereo unspecified)	.	.	.	51	.	.
O=C(NCc1ccccc1C(F)(F)F)c1cccc2c1C(=O)c1ccc(N3CCOCC3)cc1S2(=O)=O	.	.	.	.	.	.
COc1cccc(N=Nc2ccc3cccnc3c2O)c1	.	.	.	.	.	.
COc1ccc(-n2ncc3c(N4CCN(c5cccc(C)c5C)CC4)ncnc32)cc1	68	.	.	.	.	/
CC1=C(C(=O)N2CCCCCC2)CC(CC(=O)NCc2cccc3ccccc23)C(=O)N1CCC1=CCCCC1 (stereo unspecified)	/	/	/	/	.	/
Nc1ccc(N(c2ccccc2)c2ccc(N)cc2)cc1	.	.	.	87	.	.
Cc1ccc(S(=O)(=O)n2ccc3c(OCCOCCNCc4ccc(F)cc4)cccc32)cc1	96	.	.	.	.	.
Cc1oc2c(c1C(=O)c1ccccc1)C(=O)C(=O)c1ccccc1-2	108	98	.	88	88	.
CCS(=O)(=O)NC(=O)C1(C)CCN1C(=O)Cc1ccc(Cl)cc1Cl (stereo unspecified)	.	/	.	.	.	/
CCOC(=O)C1CCN(C2=NC(=O)/C(=C/c3ccc(Cl)cc3)S2)CC1	.	.	.	.	.	.
COc1cc(OC)c(C(=O)O/N=C(\N)c2ccccn2)cc1OC	.	.	.	.	.	.
CCc1ccc(C2CC3C(CN2S(=O)(=O)c2ccc(C)cc2)[C@@H](O)C[C@@H](c2ccc(CC)cc2)N3S(=O)(=O)c2ccc(C)cc2)cc1 (stereo partly specified)	/	/	/	/	.	/
O=C1C2C3CC4C5C3C1C5C1(SCCS1)C42 (stereo unspecified)	.	/	.	.	.	/
CN1CCN(c2ccc(-c3cc(NC=O)c4ncc(-c5ccccc5)n4c3)cc2)CC1	79	/	.	.	.	/
